Reference: PubChem BioAssay (NCI)
Values joined by “and” are separate entries in the source; they are usually repeats but may differ in a detail not shown here. Equal values may be shown once. About 83,000 compounds went through this panel and 20% of them were active in at least one assay; those are over-represented in the sample as a whole.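 Cell lines were cultured in 96-well plates, exposed to a single compound concentration, and assessed for percent growth 48 hours later.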 Unmarked numbers belong to inactive results. Active and inactive are the calls of the source. The calls were made as follows: active = growth percent below 10; inactive = the rest.

Test system: MDA-MB-468 breast
Experiment: NCI-60 one-dose screen, 48 h (100 = growth as untreated, 0 = no growth, -100 = all killed)
Conditions: 10 µM unless noted

| SMILES | growth |
| --- | --- |
| COC(=O)c1c(C)nc(Nc2nc3ccccc3s2)nc1-c1ccc(Cl)cc1Cl | 104% |
| C[n+]1c2ccccc2nc2c(N)cc(N)cc21 | -5.14% (active) |
| C=CCc1cc(C)ccc1NC(C(=O)NCC(=O)OC)c1ccccc1 (stereo not given) | 111% |
| C[n+]1ccc(Nc2ccc(NC(=O)c3ccc(Nc4cc[n+](C)c5ccc(N)cc45)cc3)cc2)cc1 | 94.8% |
| CC(C)(C)c1ccc(O)c(Br)c1 | 70.2% |
| CCOC(=O)c1c(C)nc2c(c1N)C(=O)C(=O)N2Cc1ccc(OC)cc1 | 95% |
| CCCCC(=O)Nc1c(C(=O)Nc2ccccc2)sc2nc3c(cc12)C(OC(=O)CCCC)CCC3 (stereo not given) | 56.2% |
| Cc1nc2ccc(Nc3nc(N4CCOCC4)nc(N4CCN(C)CC4)n3)cc2n1Cc1ccccc1 | 66.8% |
| COc1cc(C2C3=C(COC3=O)N(CCO)c3cc4c(cc32)OCCO4)cc(OC)c1OC (stereo not given) | -64.5% (active) |
| COc1ccc(/C=C(/C(=O)N2CCN(c3ccccc3)CC2)c2cc(OC)c(OC)c(OC)c2)cc1O | 17.6% |
| CC1(C)CC[C@]23CC[C@]4(C)[C@H](CC[C@@H]5[C@@]6(C)CCCN(CO)C(C)(C)[C@@H]6CC[C@]54C)[C@H]2[C@H]1OC3 | 84.9% |
| Cn1c2ccccc2c2c3[nH]c(=O)[nH]c(=O)c3c3c4ccccc4n(C)c3c21 | 32.4% |
| Cc1cc(C)n(Nc2nc3ccccc3[nH]c2=O)c(=O)c1C#N | 90.8% |
| CNCCCOc1c(Br)cc(CCNC(=O)/C(Cc2cc(Br)c(OC)c(Br)c2)=N/O)cc1Br | 3.11% (active) |
| COc1cc(/C=C/C(=O)c2ccc(NC(=O)COc3cccc4cccnc34)cc2)cc(OC)c1OC | 75.6% |
| COc1cc2oc(-c3cccc(NC(=O)c4cccc([N+](=O)[O-])c4)c3)cc(=O)c2c(OC)c1OC | -1.02% (active) |
| CCN(CC)C(=O)C1=C(C)NC(=O)NC1c1ccc2c(c1)OCO2 (stereo not given) | 112% |
| COc1ccc(-c2nn(-c3cccc(NC(=O)Nc4ccccc4)c3)cc2-c2ccncc2)cc1Cl | 29.4% |
| COC(OC)C1(c2ccccc2)NC(=O)NC1=O (stereo not given) | 113% |
| CCOC(=O)C1CCN(S(=O)(=O)/N=C2/NC(=O)NC2=C(Cl)Cl)CC1 | -22.2% (active) |

| SMILES | growth |
| --- | --- |
| Cc1ccc(C(=O)Nc2cccc(F)c2)cc1NC(=O)C1(c2ncnc3[nH]ccc23)CC1 | 85.8% |
| Cc1ccc(S(=O)(=O)NCCCNc2nccc(-c3c(-c4ccccc4)nc4sccn34)n2)cc1 | 53.8% |
| O=C(Nc1cccc(F)c1)Nc1cccc(Cl)c1 | 90% |
| CN[C@]12CC3(C=CC(=O)C=C3)O[C@@]1(Cc1ccc(OC)cc1)N(C)C(=O)N2 | 36.4% |
| Cc1ccc(Cn2c(O)c(N=NC(=O)c3ccc(S(N)(=O)=O)cc3)c3ccccc32)cc1 | 100% |
| COC(=O)[C@]12CC[C@@H](C)[C@H](C)[C@@H]1C1=CC[C@@H]3[C@@]4(C)C(C=O)=C[C@@](C)(COC(C)=O)[C@@H]4C(=O)C[C@@]3(C)[C@]1(C)CC2 | 33.6% |
| CCOC(=O)c1c(C)nc(C)c(C(=O)OCC)c1-c1cccnc1 | 94.8% |
| COC(=O)/C=C1/SC(=Nc2ccc([N+](=O)[O-])cc2)N(CCc2c[nH]c3ccc(O)cc23)C1=O | 56.8% |
| CCCCCCCCCCCCSC(=N)N | -58.5% (active) |
| Cn1c(=O)c2[nH]c(C3CC=CCC3)nc2n(C)c1=O (stereo not given) | 107% |
| Nc1ccccc1-c1n[nH]c(=O)[nH]c1=O | 135% |
| Nc1nc(Nc2ccccc2SSc2ccccc2Nc2nc(N)nc(-c3ccc(C(F)(F)F)cc3)n2)nc(-c2ccc(C(F)(F)F)cc2)n1 | 132% |
| CCNCCOc1ccc(/C(=C(/CC)c2ccc(Cl)cc2)c2ccc(OCCCN(C)C)cc2)cc1 | -87% (active) |
| O=C(Nc1ccc(Oc2ccc(F)cc2)c(Cl)c1)c1cccnc1 | 57.2% |
| CCc1ccc(Oc2c(-c3ccc(OCCc4cccc(C(F)(F)F)c4)cc3O)n[nH]c2C(F)(F)F)cc1 | 22.5% |
| COc1cc2c(cc1O)CCc1cc(O)cc(OC)c1-2 | 98% |
| CCOC(=O)c1c(C=O)nc2ccccc2c1/C=C/c1ccc(Cl)cc1 | 102% |
| COc1ccc2c(=O)cc(-c3ccccc3)[nH]c2c1 | 7.37% (active) and -4.48% (active) |
| O=c1c(-c2nc3ccccc3[nH]2)cc2ccccc2n1Cc1cn(Cc2ccc(F)cc2)nn1 | 4.78% (active) |
| NC(=O)NC(=O)/C=C/C(=O)OCCCl | 88.5% |
